Data on 36 compounds can be found in PubChem BioAssay (EPA / NIEHS).

The structures appear in SMILES notation. Where “and” joins values, the source holds several entries; their conditions need not be identical. Equal values may be shown once. Calls of active or inactive are those of the source. The calls were made as follows: active = hit-call score of the fitted dose curve at least 0.9, where 1 is the maximum; inactive = score below 0.9.

Read-out in this assay: Monocyte Chemoattractant Protein-1 (MCP1), CCL2 (gene 6347)
The assay is described as follows: BSK_LPS_MCP1: BioMAP Diversity Plus: LPS Assay for Monocyte Chemoattractant Protein-1 (MCP1) Biomarker Activity (AID 2283081).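 As to AC50: secreted MCP-1 protein quantified by ELISA in culture supernatant.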 The settings on record: primary human HUVEC with PBMC; actives raise or lower the signal. A digest of the protocol: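 ELISA read-out of MCP-1 after 24 h chemical dosing of a human umbilical vein endothelial cell/peripheral blood mononuclear cell co-culture stimulated with LPS. Gain or loss of signal fitted relative to DMSO controls.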
Take `O=c1c2ccccc2oc2ccccc12`: the outcome was inactive. Same read-out and setting: next, `COCc1c(C(C)C)nc(C(C)C)c(/C=C/[C@@H](O)C[C@@H](O)CC(=O)O)c1-c1ccc(F)cc1`: “inactive”; `O=Nc1ccc(O)cc1`: “inactive”. Consider `N#[N+]c1ccc2c(S(=O)(=O)[O-])cccc2c1O`, for which the result was inactive. As for `C#CC1(O)CC[C@H]2[C@@H]3CCC4=CCCC[C@@H]4[C@H]3CC[C@@]21C` (stereo partly specified), the AC50 (usually the concentration giving half of the maximal activity seen) is 35.7 µM (active). The same measure, in the same setting: next, `O=C(Cl)c1cc(C(=O)Cl)cc(C(=O)Cl)c1`: 29.9 µM (active). As to `CC(C)C(=O)C(C)C`, the result was inactive.

Regarding `C=CC(=O)OCC(Br)CBr` (stereo unspecified), the AC50 is 30 µM (active). The same measure, in the same setting: with `CCOC(=O)c1ccccc1C(=C1C=C(Br)C(=O)C(Br)=C1)c1cc(Br)c(O)c(Br)c1` the figure was 20.8 µM (active) and 20.9 µM (active); with `c1ccc2c(c1)ccc1ncccc12`, 3.97 µM (active).

Take `CCCCC(CC)COC(=O)c1ccccc1O` (stereo unspecified): the outcome was inactive. For `CCCCCCCCCCCCCCCC[N+](C)(C)CC`, the AC50 is 2.58 µM (active). In the case of `COc1ccc2nc(N)sc2c1`, the result was inactive. Consider `CC(C)(c1cc(Br)c(OCCO)c(Br)c1)c1cc(Br)c(OCCO)c(Br)c1`, for which the result was inactive.

For the compound `CCCCC/C=C\C/C=C\CCCCCCCC(=O)OC`, the half-maximal activity concentration (AC50) was 37.1 µM (active). The same measure, in the same setting: with `Nc1ccc(N)c(Cl)c1` the figure was 32.7 µM (active) and 32.2 µM (active). As for `CC1OC1C1CCC2(C)OC2C1` (stereo unspecified), the result was inactive. The same measure, in the same setting: with `C=C[Si](OC(C)=O)(OC(C)=O)OC(C)=O` the entry was “inactive”; with `S=C(NC1CCCCC1)NC1CCCCC1`, “inactive”. With `C/C=C\C/C=C/CCCCCCCCOC(C)=O`, the AC50 is 30.5 µM (active). Consider `CCCCC(CC)COCC1CO1` (stereo unspecified), for which the result was inactive.

For the compound `CCO[Si](CCCN=C=O)(OCC)OCC`, the result was inactive. Still for that read-out and setting: next, `CO[Si](OC)(OC)c1ccccc1`: “inactive”; `CCCCNc1ccc(NCCCC)c2c1C(=O)c1ccccc1C2=O`: “inactive”. Still for that read-out and setting: with `CCO[Si](C)(OCC)OCC` the entry was “inactive”; with `O=C1CCCN1CCO`, “inactive”; with `CN1C(=O)N(C)C(O)C1O` (stereo unspecified), “inactive”. For `C=CCOc1c(Br)cc(Br)cc1Br`, the AC50 is 0.054 µM (active). `CCCCCCCCc1ccc(Nc2ccc(CCCCCCCC)cc2)cc1`: the result was inactive.

Take `O=C(c1ccc(O)cc1)c1ccc(O)cc1O`: the result was inactive. For the compound `CCOc1nc(F)cc2nc(S(=O)(=O)Nc3c(Cl)cccc3C(=O)OC)nn12`, the outcome was inactive. Still for that read-out and setting: next, `C=CC=CC=CCCCCC`: “inactive”. On the same count and under the same terms, with `c1ccc(-c2ccccn2)nc1` the entry was “inactive”; with `C=CCOCC(O)CCl` (stereo unspecified), “inactive”; with `c1ccc2c(c1)ccc1cc3c(ccc4ccccc43)cc12`, “inactive”. The same measure, in the same setting: with `O=C(Nc1ccccc1SSc1ccccc1NC(=O)c1ccccc1)c1ccccc1` the entry was “inactive”.
